High-throughput results (PubChem BioAssay)
The list is not random: actives were taken first. Their share in the collection is about 1%.
TRPML1 agonist – qHTS for Agonists of the Human Mucolipin Transient Receptor Potential 1 (TRPML1) | Mucolipin-1 (Homo sapiens), Q9GZU1 | TRPML1-expressing cells, Ca2+ dye fluorescence, FDSS | activation, % (test concentration not listed) | hit rate 0.12% among 410,000 | AID 624414, 2012; in the data active means activation above about 50%; inconclusive means mostly about 30% to 49%
Target sequence (Q9GZU1 whole entry, looked up): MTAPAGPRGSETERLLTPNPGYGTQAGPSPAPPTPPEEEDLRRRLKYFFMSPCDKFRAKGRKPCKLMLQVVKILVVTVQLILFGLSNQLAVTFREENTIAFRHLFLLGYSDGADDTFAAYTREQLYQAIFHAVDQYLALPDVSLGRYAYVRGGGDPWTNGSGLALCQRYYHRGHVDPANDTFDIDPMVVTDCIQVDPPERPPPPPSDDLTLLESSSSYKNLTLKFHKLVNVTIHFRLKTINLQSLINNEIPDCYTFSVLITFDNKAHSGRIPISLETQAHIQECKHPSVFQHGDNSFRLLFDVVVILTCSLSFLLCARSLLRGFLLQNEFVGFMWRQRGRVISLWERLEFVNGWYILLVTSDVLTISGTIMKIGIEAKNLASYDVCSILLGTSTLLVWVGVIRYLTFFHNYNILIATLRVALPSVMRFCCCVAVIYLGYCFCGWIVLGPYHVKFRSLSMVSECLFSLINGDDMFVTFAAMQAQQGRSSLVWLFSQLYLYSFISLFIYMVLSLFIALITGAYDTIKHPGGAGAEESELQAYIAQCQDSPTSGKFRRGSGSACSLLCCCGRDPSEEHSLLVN
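Tetracycline-induced TRPML1-DL cells are seeded and incubated overnight before loading with a no-wash Ca2+ dye and quencher. Agonist activity is taken from the 110 s fluorescence read following compound pin-transfer on an FDSS, before EC80 54-4 challenge.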
PTAP TSG101 blk – qHTS Assay for Iinhibitors of HIV-1 Budding by Blocking the Interaction of PTAP/TSG101; 340,000 tested, under 10 active; Potency, µM (doses to about 115 µM), most hits filed as inhibitors; Tumor susceptibility gene 101 protein (Homo sapiens), Q99816; Fluorescence polarization, FITC-PTAP peptide / Tsg101 binding; active means well fitted inhibition curve with a large enough effect in the main read-out, with a control signal flat, not every such curve was filed as active; inconclusive means small, poorly fitted or top-dose-only effect, or effect the other way, or a change in a side signal; inactive means no such curve, though single readings can be large or run the other way
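Tsg101 binding domain (10 uM final) was mixed with compound and a FITC-labeled PTAP peptide (50 nM final) in HEPES pH 7.5 buffer with NaCl, Tween 20, EDTA and TCEP; fluorescence polarization was read after 20 min at r.t.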
GRP78 ERSR act – qHTS for Inducers of the Endoplasmic Reticulum Stress Response (ERSR) in Human Glioma: qHTS; Potency, µM, actives largely listed as activators; AID 602332, 2012; U87-MG GRP78 promoter luciferase reporter, 16 h; hit rate 0.02% among 420,000; active means well fitted activation curve with a large enough effect; inconclusive means small, poorly fitted or top-dose-only effect; inactive means no such curve, though single readings can be large or run the other way; further: series mostly up to about 76 µM; nearly all actives have a fitted effect of over 35% in size
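ERSR induction read as luciferase luminescence (Bright-Glo, 10 min at room temperature) in stably transfected human U87-MG glioma cells exposed to compounds for 16 h, using GRP78 as sensor.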
TRPML1 blocker – qHTS for Inhibitors of the Human Mucolipin Transient Receptor Potential 1 (TRPML1). TRPML1-inducible cells, Ca2+ dye fluorescence, FDSS; hits give low values; inhibition of EC80 agonist-evoked calcium signal. hit rate 0.02% among 390,000. activity change, negative = inhibition, % (test concentration not listed). Mucolipin-1 (Homo sapiens), Q9GZU1. AID 624415, 2012; in the data active means activity change below about -50%; inconclusive means between about -30% and that limit;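 further: stimulus is agonist 54-4 at its EC80 concentration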
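Tet-induced TRPML1-DL cells loaded with Ca8 no-wash calcium dye were read kinetically on FDSS. Compound addition was followed by EC80 agonist 54-4 (4 uM final); inhibition was read over 110 s.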
KCNH2 WT inh – qHTS for Inhibitors of KCHN2 3.1: Wildtype qHTS | U2OS, BacMam KCNH2, thallium flux FluxOr; hits give low values | AID 720551, 2013 | activity change, % at 1.84 µM | hit rate 0.37% among 340,000;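 active means maximum activity change below -70%; inconclusive means maximum activity change between -70% and -50%; inactive means maximum activity change above -50%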
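U2OS cells transduced with wild-type KCNH2 virus are loaded with FluxOr dye for 45 min, and thallium flux is measured in kinetic reads before and after stimulation buffer. Rate constants are normalized to DMSO controls.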
KCNH2 3.1 block – qHTS for Inhibitors of KCHN2 3.1: Mutant qHTS. U2OS KCNH2 3.1, thallium flux FluxOr; hits give low values. activity change, % (tested at about 1.8 µM). hit rate 0.95% among 340,000. AID 720553, 2013;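 active means maximum activity change below -70%; inconclusive means maximum activity change from -70% to -50%; inactive means maximum activity change above -50%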;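 further: thallium influx rate constant from kinetic fluorescence after stimulation buffer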
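Measured as rate of thallium-driven FluxOr signal in transduced U2OS cells carrying the 3.1 channel, read kinetically for 2 min upon stimulation; values are rate constants scaled to DMSO control wells.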
A number is an active result; n = inactive; u = inconclusive; x = no result given.

SMILES | TRPML1 agonist | PTAP TSG101 blk | GRP78 ERSR act | TRPML1 blocker | KCNH2 WT inh | KCNH2 3.1 block
CN(C(=O)CSc1nc2ccccc2[nH]1)C1CCS(=O)(=O)C1 (stereo not drawn) | n | n | n | n | n | n
CCOC(=O)C1=C(C)NC(=O)NC1c1cc(Br)c(O)c(OC)c1 (stereo not drawn) | n | n | n | n | n | n
CCN1CCc2c(sc(NC(=O)c3ccc(S(=O)(=O)N(C)c4ccccc4)cc3)c2C(=O)NC)C1 | 60.7 | u | n | n | n | n
Cc1cc(N2CCN(c3nc(-c4ccccc4)cs3)CC2)c2ccccc2n1 | n | n | n | n | n | -79
COc1ccccc1C(=O)N1CCc2ccccc21 | n | n | n | n | n | -73
CC(NC(=O)C(=O)N1CCOCC1)C(c1cccs1)N1CCN(c2ccccc2F)CC1 (stereo not drawn) | n | n | n | n | n | -122
CCOc1ccc(CN2CCCC(CO)(Cc3ccc(F)cc3)C2)cc1 (stereo not drawn) | n | n | n | n | n | -96.9
Cc1n[nH]c(C)c1Sc1ccccc1N=Cc1cc(Cl)cc([N+](=O)[O-])c1O | n | n | n | n | -132.9 | n
Cc1cc(C)cc(CN2CCOc3ccc(CN4CCC(O)(c5cccnc5)CC4)cc3C2)c1 | x | x | n | x | x | x
C=C(c1nc2ccccc2s1)C1Cc2cccc3c2N(CCC3)C1 (stereo not drawn) | n | x | n | x | x | x
Cc1cc(CNC(=O)c2cnn(-c3nccc(-c4ccc5c(c4)OCO5)n3)c2C2CC2)on1 | x | x | n | x | x | x
Cc1cc2n(n1)C(c1cn(-c3ccccc3)nc1C)Nc1c(C)cccc1-2 (stereo not drawn) | n | n | n | n | n | n
CC(C)C[C@@H](COc1ccccc1)N1CCN(CCc2ccccc2)CCC1=O | n | n | n | n | n | -95.7
COCCOC(=O)N1CCN(/[N+]([O-])=N/Oc2ccc([N+](=O)[O-])cc2[N+](=O)[O-])CC1 | n | x | n | n | x | x
COc1cccc(C(NC(C)=O)c2ccc3cccnc3c2O)c1 (stereo not drawn) | n | n | n | n | -82 | n
COc1ccc(CN2C[C@H](Sc3nc4ccccc4[nH]3)C[C@H]2C(=O)N(C)C)c2ccccc12 | x | x | n | x | x | x
O=C(CSc1nnc(Cc2ccc3c(c2)OCO3)n1C1CCCCC1)NC1CCCC1 | n | n | n | n | n | n
CCCCC(=O)NC(c1ccccc1Cl)c1ccc2cccnc2c1O (stereo not drawn) | n | n | n | n | n | -97
CC(C)c1ccc(NC(=O)c2cc(S(=O)(=O)NCC3COc4ccccc4O3)ccc2F)cc1 (stereo not drawn) | n | n | n | n | n | -72
CCOC(=O)N1CCC(=NNS(=O)(=O)c2cccc([N+](=O)[O-])c2)CC1 | n | n | n | n | n | -71.2
O=S(=O)(Nc1ccccc1N1CCCCC1)c1ccc(Cl)s1 | 97 | n | n | n | n | n
CCCCNc1nc2cccnc2s1 | n | n | n | n | n | -130
N#C/C(=C/c1ccc(N2CCOCC2)o1)C(=O)Nc1ccccc1 | 83 | u | n | n | n | n
O=S(=O)(Nc1ccc(S(=O)(=O)Nc2nccs2)cc1)c1ccc(Br)cc1 | n | n | n | n | n | n
CCCN(CCC)C(=O)C(CCC(=O)OCCCN1CCN(CCOC(=O)Cc2c(C)n(C(=O)c3ccc(Cl)cc3)c3ccc(OC)cc23)CC1)NC(=O)c1ccccc1 (stereo not drawn) | x | x | n | x | x | x
SMILES | TRPML1 agonist | PTAP TSG101 blk | GRP78 ERSR act | TRPML1 blocker | KCNH2 WT inh | KCNH2 3.1 block
O=C1CCN(CCc2ccccc2)CCN1[C@H](CO)Cc1ccccc1 | n | x | n | n | x | x
Cc1c(C(=O)NCC2(N3CCOCC3)CCCC2)cnn1-c1nccc(-c2ccccc2F)n1 | x | x | n | x | x | x
O=C(Nc1ccc(-c2nc3ncccc3o2)cc1)c1ccco1 | n | n | n | n | n | -80.7
O=C(NCc1ccccn1)c1ccccc1OCc1ccc(F)cc1 | n | n | n | n | n | -101.2
O=C(c1cccc(Cl)c1)N1CCN(CCc2ccccn2)CC1 | n | x | n | n | x | x
COC(=O)Cn1ccc(-c2ccc(Cl)cc2)c(C#N)c1=O | n | n | n | n | n | -114.2
COc1cc(-c2cc(C)c3cccc(OC)c3n2)cc2c1OCCN(C(=O)CCn1ccc(C)n1)C2 | x | x | n | x | x | x
COc1cccc(CC(O)CC2c3c(cc4c(c3OC)OCO4)CCN2C)c1 (stereo not drawn) | n | n | n | n | n | -71
Cc1ccc(SCC(Cc2ccccc2)N2CCN(CC(C)C)CCC2=O)cc1 (stereo not drawn) | n | x | n | n | x | x
Cc1[nH]c2ccccc2c1/C=C/C(=O)c1ccccc1 | n | n | n | n | n | -85.5
Cc1c(C(=O)N2CCN(CCc3ccccn3)CC2)oc2ccc(Cl)cc12 | n | n | n | n | n | -103
CCOc1ccc2nc(NC(=O)CN3CCC(n4nnc5cc(F)ccc54)CC3)sc2c1 | n | n | n | n | n | -89
CN(C)c1nc2cc3c(cc2cc1CN(CC1CCCO1)C(=O)/C=C/c1cccs1)OCO3 (stereo not drawn) | x | x | n | x | x | x
COCC1CCCN(Cc2ccc3c(c2)CN(C(=O)c2cc(-c4ccccc4)n[nH]2)CCO3)C1 (stereo not drawn) | x | x | n | x | x | x
O=C(CSc1ccc(-c2ccccn2)nn1)NCc1ccccc1 | n | n | n | n | -115 | n
CCCCC(=O)NC(c1ccccc1)c1ccc2cccnc2c1O (stereo not drawn) | n | n | n | n | n | n
Cc1nn(C)c(Cl)c1CN1CCCC(CO)(Cc2ccccc2)C1 (stereo not drawn) | n | n | n | n | n | -85.2
COc1ccc(-c2cc(C)cc3c2OC(CNC(=O)/C=C/c2ccncc2)C3)nn1 (stereo not drawn) | x | x | n | x | x | x
Cc1ccc2nc(Cl)c3cc(C(=O)NCCCN(C)Cc4ccccc4)sc3c2c1 | n | x | n | n | x | x
